Each compound was assayed on Plasmodium falciparum (assay: GSK_TCMDC: Inhibition of Plasmodium falciparum 3D7 in whole red blood cells, using parasite LDH activity as an index of growth. Test compounds present at 2uM).
Assay type: functional

Inhibition, 98%:
Fc1ccc2[nH]c(-c3ccc(-c4ccc(CN5CCCCC5)cc4)cc3)nc2c1.O=C(O)C(F)(F)F, CCCNCc1ccc(-c2ccc(CN(CCOC)C(=O)CCc3ccc(OC)cc3)cc2)nc1.O=C(O)C(F)(F)F, COc1ccccc1C(=O)Nc1ccc(Nc2nc(C)cc(N3CCOCC3)n2)cc1, CCCCCN1CCC(CNS(=O)(=O)c2ccc(C(=O)Nc3cccc(C(F)(F)F)c3)cc2)CC1.O=C(O)C(F)(F)F

Inhibition, 99%:
c1ccc(N2CCN(c3cc(-c4cccnc4)nc(-c4ccncc4)n3)CC2)nc1, O=C(NCCNc1ccnc(NCc2ccc(F)cc2)n1)c1cc2ccccc2s1, Cc1cnc(C(=O)Nc2cccc(-c3cccc(-c4nc5cccc(C)c5[nH]4)c3)c2)cn1, N#Cc1cccc(NC(=O)Nc2ccc3c(c2)CN(Cc2c[nH]c4ncccc24)C3)c1, Cc1cc(NC(=O)Nc2ccc3sccc3c2)c2ccccc2n1, CN1CCN(c2ccnc3ccc(NC(=O)Nc4ccc(-c5ccncc5)c(C(F)(F)F)c4)cc23)CC1, CC[C@H]1CN(C/C=C/c2ccc(OC)cc2)CC[C@H]1CCCc1ccnc2ccc(O)cc12

Inhibition, 93%:
CCCCC(=O)NC(c1cccs1)c1cc(Cl)c2cccnc2c1O (stereo not given), COc1cc(Cc2cnc(N)nc2N)cc(OCCNC(=O)OCc2ccccc2)c1OC

Inhibition, 94%:
C=C[C@]1(C)C[C@@H](OC(=O)NC(=O)CCCS(=O)(=O)c2nnc(C)s2)[C@]2(C)[C@H](C)CC[C@]3(CCC(=O)[C@H]32)[C@@H](C)[C@@H]1O, CCCC[C@@H](C(=O)NCc1ccccc1C(F)(F)F)N1C(=O)CCC1C(=O)Nc1ccc([N+](=O)[O-])cc1 (stereo not given in full)

Inhibition, 85%:
COc1ccc(-c2cc(C(=O)N3CCc4ccccc43)c3ccccc3n2)cc1OC, CCCOc1cc(Cc2cnc(N)nc2N)cc(OC)c1OC, O=C(C=Cc1ccc(Cl)c(Cl)c1)NCCCCCN1CCCC(CCCNC(=O)C2CC2c2ccccc2)C1 (stereo not given)

Inhibition, 92%:
CCOc1ccccc1C(=O)Nc1cccc(-c2nc3ncccn3c2C)c1

Inhibition, 91%:
CC(C)Cn1cc(C2CCN(CCN3CCC(CNC(=O)c4ccc(NC(=O)c5cc(Cl)cc(Cl)c5)cc4)CC3)CC2)c2ccccc21, O=C(/C=C/c1ccc(Cl)c(Cl)c1)NCCCCCN1CCC(CCCNC(=O)Nc2ccc(C(F)(F)F)cc2)CC1, CN1CCCN(Cc2ccc(-c3ccc(NC(=O)c4ccc(C#N)cc4)cc3)cc2)CC1.O=C(O)C(F)(F)F

Inhibition, 86%:
Cl.N=c1c2c(n(Cc3ccccc3)c3c1CCC3)CCCC2

Inhibition, 90%:
Cc1cc(-c2cccc(CNCCc3ccc(Cl)cc3)c2)cnc1N.Cl

Inhibition, 97%:
O=C(Nc1cc(Cl)ccc1Cl)N[C@H]1CCN(CCCCCNC(=O)C2CC2c2ccc(Cl)c(Cl)c2)C1 (stereo not given in full), CC(C)(C)OC(=O)NCC(=O)N(Cc1ccccc1)Cc1ccccc1, Cc1nn(-c2ccnc3cc(Cl)ccc23)c(C)c1C(=O)NCc1cc(Cl)cc(Cl)c1, CN1CCN(CCCN(Cc2cccc(-c3cccc(CNCCc4ccccc4)c3)c2)C(=O)Nc2ccccc2)CC1.O=C(O)C(F)(F)F

Inhibition, 95%:
Cc1cc(OCCCN2CCC(NS(=O)(=O)c3ccc(C(F)(F)F)cc3)CC2)c2ccccc2n1, CCOC(=O)c1ccc(NC(=O)N[C@@H](Cc2ccccc2)C(=O)NC2CCN(Cc3ccc(O)cc3)C2)cc1 (stereo not given in full)

Inhibition, 100%:
COc1ccc(-c2ccc(NC(=O)c3cccc(C#N)c3)cc2)cc1CN1CCN(C)CC1.O=C(O)C(F)(F)F, COc1ccc2nc(C)cc(N/N=C/C=C/c3ccccc3)c2c1, O=C(Nc1ccc(Cl)cc1)Nc1cccc(CCNCc2ccccc2)c1.O=C(O)C(F)(F)F, Cc1cccc2nc(-c3cccc(-c4ccc(NC(=O)c5ccc(=O)[nH]n5)cc4)c3)[nH]c12, CCCN(CCC)C(C)CCC(C)Nc1c2ccc(Cl)cc2nc2ccc(OC)cc12.Cl (stereo not given), CN1CCc2cc(O)c(NS(=O)(=O)c3ccc(-c4ccc(Cl)cc4)cc3)cc2CC1.Cl, Br.Oc1ccc(CCNCCCCCCNCCc2ccc(Cl)c(Cl)c2)cc1O, Cl.N=c1n(CCN2CCCC2)c2ccccc2n1CC(O)c1ccc(Cl)c(Cl)c1 (stereo not given), O=C(Nc1cccc(-c2ccc(-c3nc4ccccc4[nH]3)cc2)c1)Nc1ccc(F)c(F)c1F

Inhibition, 96%:
COc1cc(Nc2nccc(N3CCC(NC(=O)Nc4ccc5c(c4)OCO5)C3)n2)cc(OC)c1OC (stereo not given)

— ChEMBL document CHEMBL1157539, “Thousands of chemical starting points for antimalarial lead identification” (Nature, 2010)
